# The supplement of paper PMC11732987, “Enantioselective OTUD7B fragment discovery through chemoproteomics screening and high-throughput optimisation” (Communications Chemistry, 2025)
# Values without a mark were called inactive.
# Legend:
# Assay in all cases: log2 ratio of Biotin-Ahx-Ub-VS probe labelling (compound/DMSO); higher = less target engagement, active = hit call of the paper (q ≤ 0.05, log2 ratio ≤ -1)
# Conditions in all cases: treatment time: 3 h
# [1] = compound: CN(Cc1cccc(Br)c1)C(=O)CCl
# Procedure, shortened: (§1)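 DUBs in HEK293T lysate were labelled with Biotin-Ahx-Ub-VS (0.5 µM final, 1 h) after a 3 h treatment with compound at 50 or 200 µM or with DMSO, done in triplicate on 495 µg of lysate per sample. NeutrAvidin-enriched proteins were digested with LysC and trypsin and run by diaPASEF LC-MS/MS. Median-normalised label-free quantities gave average base-two log ratios of compound to DMSO by unpaired t-test, restricted to proteins with at least 2 unique peptides.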
# [2] = compound: CN(Cc1cccc(OCc2ccccc2C)c1)C(=O)CCl
# Procedure, shortened: as §1
# [3] = compound: CN(Cc1ccccc1)C(=O)CCl
# Procedure, shortened: as §1
# [4] = compound: COc1ccc(CN(C)C(=O)CCl)cc1
# Procedure, shortened: as §1
# [5] = compound: COc1cccc(CN(CCCc2ccccc2)C(=O)CCl)c1
# Procedure, shortened: as §1
# [6] = compound: ClCC(=O)N1CCc2cc(Cl)c(Cl)cc2C1
# Procedure, shortened: as §1
# [7] = compound: ClCC(=O)N1CCc2nc(ncc2C1)-c1ccccc1
# Procedure, shortened: as §1
# [8] = compound: ClCC(=O)N1CCc2nocc2C1
# Procedure, shortened: as §1
# [9] = compound: ClCC(=O)N1CCc2scc(Br)c2C1
# Procedure, shortened: as §1
# [10] = compound: ClCC(=O)NC(C1CCCC1)c1cccs1
# Procedure, shortened: as §1
# Sequence of UniProt Q8TE49 (Q8TE49 whole entry): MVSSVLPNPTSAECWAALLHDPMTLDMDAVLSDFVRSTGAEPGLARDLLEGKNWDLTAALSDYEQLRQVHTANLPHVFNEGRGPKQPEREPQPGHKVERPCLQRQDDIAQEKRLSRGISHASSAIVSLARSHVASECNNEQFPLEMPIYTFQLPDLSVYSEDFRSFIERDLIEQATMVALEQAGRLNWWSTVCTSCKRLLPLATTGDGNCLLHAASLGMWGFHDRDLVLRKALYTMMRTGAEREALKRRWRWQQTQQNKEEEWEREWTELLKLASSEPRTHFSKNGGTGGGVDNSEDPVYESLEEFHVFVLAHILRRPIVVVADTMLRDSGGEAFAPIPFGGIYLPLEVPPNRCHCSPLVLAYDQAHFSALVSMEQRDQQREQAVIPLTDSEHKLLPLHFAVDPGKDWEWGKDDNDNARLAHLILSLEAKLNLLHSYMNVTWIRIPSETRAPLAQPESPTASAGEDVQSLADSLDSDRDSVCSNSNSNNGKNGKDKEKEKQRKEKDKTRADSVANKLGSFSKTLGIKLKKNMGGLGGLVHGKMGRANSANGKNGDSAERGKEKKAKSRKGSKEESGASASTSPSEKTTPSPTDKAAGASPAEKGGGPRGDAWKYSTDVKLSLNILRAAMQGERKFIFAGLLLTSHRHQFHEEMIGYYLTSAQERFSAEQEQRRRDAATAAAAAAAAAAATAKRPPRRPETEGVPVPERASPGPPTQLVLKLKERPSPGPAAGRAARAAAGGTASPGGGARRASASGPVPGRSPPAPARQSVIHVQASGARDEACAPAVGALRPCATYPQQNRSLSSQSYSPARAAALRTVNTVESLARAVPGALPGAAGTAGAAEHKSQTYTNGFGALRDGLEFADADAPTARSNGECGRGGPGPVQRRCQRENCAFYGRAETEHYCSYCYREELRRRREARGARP
# Sequence of UniProt Q9H9J4 (Q9H9J4 whole entry): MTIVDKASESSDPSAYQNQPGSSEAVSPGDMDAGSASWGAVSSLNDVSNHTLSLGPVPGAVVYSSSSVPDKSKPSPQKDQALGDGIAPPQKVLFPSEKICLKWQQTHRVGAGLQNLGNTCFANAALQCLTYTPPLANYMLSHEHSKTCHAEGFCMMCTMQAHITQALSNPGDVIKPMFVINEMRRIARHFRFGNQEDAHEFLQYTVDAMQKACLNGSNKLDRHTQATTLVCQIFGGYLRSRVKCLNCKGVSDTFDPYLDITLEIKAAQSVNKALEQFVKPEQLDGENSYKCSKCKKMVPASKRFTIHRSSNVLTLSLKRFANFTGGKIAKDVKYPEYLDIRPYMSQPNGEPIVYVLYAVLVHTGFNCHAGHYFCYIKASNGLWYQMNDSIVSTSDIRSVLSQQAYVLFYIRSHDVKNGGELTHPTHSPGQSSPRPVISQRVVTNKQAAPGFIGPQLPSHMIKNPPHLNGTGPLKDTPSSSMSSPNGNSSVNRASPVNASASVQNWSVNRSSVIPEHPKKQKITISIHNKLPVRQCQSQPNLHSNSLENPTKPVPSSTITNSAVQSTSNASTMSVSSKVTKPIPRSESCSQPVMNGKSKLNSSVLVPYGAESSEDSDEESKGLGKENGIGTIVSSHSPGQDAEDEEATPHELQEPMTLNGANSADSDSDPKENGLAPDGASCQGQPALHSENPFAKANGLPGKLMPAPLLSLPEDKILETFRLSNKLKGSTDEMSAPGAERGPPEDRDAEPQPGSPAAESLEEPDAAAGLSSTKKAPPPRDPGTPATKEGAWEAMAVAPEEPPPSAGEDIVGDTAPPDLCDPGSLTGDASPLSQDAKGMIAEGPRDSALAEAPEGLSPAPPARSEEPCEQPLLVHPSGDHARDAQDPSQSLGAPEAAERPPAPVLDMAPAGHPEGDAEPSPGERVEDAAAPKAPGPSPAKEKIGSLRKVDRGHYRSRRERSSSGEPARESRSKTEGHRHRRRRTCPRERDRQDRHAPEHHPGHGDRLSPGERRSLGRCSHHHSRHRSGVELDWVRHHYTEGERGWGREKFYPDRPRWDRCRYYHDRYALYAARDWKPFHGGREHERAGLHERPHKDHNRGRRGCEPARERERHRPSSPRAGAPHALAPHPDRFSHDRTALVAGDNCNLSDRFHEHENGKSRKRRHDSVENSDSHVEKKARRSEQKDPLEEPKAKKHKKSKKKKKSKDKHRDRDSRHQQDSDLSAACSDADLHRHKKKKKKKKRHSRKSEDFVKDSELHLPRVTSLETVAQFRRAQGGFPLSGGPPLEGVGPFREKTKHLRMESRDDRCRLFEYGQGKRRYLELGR
# Sequence of UniProt Q86UV5 (Q86UV5 whole entry): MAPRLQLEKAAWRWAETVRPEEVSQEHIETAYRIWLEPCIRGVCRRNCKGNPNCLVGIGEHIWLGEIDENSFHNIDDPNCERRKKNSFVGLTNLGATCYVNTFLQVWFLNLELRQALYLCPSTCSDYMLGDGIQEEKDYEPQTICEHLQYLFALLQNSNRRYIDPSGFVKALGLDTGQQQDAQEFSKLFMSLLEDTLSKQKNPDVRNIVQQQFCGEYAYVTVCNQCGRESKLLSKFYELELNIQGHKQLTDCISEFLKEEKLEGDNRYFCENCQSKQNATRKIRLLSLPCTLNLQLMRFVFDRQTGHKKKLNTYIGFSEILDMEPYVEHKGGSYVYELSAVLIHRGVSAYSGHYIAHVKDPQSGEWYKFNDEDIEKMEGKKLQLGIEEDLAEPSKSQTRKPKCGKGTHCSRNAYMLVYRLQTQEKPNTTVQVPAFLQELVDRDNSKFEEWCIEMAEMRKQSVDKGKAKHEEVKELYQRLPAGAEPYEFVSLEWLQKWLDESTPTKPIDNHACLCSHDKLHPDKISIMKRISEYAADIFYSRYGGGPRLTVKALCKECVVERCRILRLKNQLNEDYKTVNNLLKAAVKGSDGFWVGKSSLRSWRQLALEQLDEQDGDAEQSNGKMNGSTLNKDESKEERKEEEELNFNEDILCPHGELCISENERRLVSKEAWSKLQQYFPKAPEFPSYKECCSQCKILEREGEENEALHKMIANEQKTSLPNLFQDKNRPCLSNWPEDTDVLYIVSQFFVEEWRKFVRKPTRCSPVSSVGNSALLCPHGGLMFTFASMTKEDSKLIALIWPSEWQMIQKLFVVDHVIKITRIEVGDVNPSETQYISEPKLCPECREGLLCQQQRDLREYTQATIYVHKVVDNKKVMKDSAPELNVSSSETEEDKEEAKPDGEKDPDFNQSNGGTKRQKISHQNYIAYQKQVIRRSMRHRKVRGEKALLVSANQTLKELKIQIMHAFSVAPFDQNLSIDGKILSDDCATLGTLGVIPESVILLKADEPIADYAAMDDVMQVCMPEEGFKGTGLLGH
# Sequence of UniProt Q9NUU6 (Q9NUU6 whole entry): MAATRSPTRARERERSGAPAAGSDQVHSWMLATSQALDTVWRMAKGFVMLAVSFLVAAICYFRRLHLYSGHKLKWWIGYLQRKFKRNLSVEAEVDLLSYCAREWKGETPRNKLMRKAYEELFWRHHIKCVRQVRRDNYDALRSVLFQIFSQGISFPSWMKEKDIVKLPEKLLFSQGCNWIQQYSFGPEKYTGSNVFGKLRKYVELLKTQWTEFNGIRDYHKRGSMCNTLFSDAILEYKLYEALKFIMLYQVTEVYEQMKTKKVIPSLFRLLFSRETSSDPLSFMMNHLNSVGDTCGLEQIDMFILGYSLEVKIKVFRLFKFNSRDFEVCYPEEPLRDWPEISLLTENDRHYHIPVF
# Sequence of UniProt Q9UGI0 (Q9UGI0 whole entry): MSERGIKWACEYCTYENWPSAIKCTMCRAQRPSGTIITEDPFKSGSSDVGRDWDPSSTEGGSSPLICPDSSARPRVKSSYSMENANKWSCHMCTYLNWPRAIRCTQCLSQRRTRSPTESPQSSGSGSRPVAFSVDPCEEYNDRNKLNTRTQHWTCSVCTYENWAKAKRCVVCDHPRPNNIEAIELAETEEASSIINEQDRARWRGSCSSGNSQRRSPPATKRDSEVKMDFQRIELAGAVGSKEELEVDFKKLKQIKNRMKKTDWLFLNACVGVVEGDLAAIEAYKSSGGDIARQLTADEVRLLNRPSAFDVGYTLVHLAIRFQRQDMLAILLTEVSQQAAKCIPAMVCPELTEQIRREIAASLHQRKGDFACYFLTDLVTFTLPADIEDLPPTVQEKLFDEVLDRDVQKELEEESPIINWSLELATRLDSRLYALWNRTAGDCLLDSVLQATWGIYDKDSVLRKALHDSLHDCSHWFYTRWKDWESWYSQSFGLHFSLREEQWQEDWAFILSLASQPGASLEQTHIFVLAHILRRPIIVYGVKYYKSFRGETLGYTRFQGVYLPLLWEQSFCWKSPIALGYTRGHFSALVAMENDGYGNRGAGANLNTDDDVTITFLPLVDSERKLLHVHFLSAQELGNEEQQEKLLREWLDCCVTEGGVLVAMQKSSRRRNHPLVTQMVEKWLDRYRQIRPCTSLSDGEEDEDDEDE
# Sequence of UniProt P54252 (P54252 whole entry): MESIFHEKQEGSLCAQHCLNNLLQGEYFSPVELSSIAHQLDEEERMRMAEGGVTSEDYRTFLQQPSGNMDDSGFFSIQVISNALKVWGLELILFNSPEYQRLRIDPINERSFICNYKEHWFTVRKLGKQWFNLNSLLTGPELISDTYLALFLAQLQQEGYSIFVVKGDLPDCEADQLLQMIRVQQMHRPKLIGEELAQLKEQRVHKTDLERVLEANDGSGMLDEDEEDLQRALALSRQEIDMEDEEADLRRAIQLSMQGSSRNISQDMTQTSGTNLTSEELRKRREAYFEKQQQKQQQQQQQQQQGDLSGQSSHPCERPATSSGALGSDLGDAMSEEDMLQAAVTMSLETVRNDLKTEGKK
Target,log2 ratio of Biotin-Ahx-Ub-VS probe labelling ([1]; compound concentration: 50uM),log2 ratio of Biotin-Ahx-Ub-VS probe labelling ([1]; compound concentration: 200uM),log2 ratio of Biotin-Ahx-Ub-VS probe labelling ([2]; compound concentration: 50uM),log2 ratio of Biotin-Ahx-Ub-VS probe labelling ([2]; compound concentration: 200uM),log2 ratio of Biotin-Ahx-Ub-VS probe labelling ([3]; compound concentration: 50uM),log2 ratio of Biotin-Ahx-Ub-VS probe labelling ([3]; compound concentration: 200uM),log2 ratio of Biotin-Ahx-Ub-VS probe labelling ([4]; compound concentration: 50uM),log2 ratio of Biotin-Ahx-Ub-VS probe labelling ([4]; compound concentration: 200uM),log2 ratio of Biotin-Ahx-Ub-VS probe labelling ([5]; compound concentration: 50uM),log2 ratio of Biotin-Ahx-Ub-VS probe labelling ([5]; compound concentration: 200uM),log2 ratio of Biotin-Ahx-Ub-VS probe labelling ([6]; compound concentration: 50uM),log2 ratio of Biotin-Ahx-Ub-VS probe labelling ([6]; compound concentration: 200uM),log2 ratio of Biotin-Ahx-Ub-VS probe labelling ([7]; compound concentration: 50uM),log2 ratio of Biotin-Ahx-Ub-VS probe labelling ([7]; compound concentration: 200uM),log2 ratio of Biotin-Ahx-Ub-VS probe labelling ([8]; compound concentration: 50uM),log2 ratio of Biotin-Ahx-Ub-VS probe labelling ([8]; compound concentration: 200uM),log2 ratio of Biotin-Ahx-Ub-VS probe labelling ([9]; compound concentration: 50uM),log2 ratio of Biotin-Ahx-Ub-VS probe labelling ([9]; compound concentration: 200uM),log2 ratio of Biotin-Ahx-Ub-VS probe labelling ([10]; compound concentration: 50uM),log2 ratio of Biotin-Ahx-Ub-VS probe labelling ([10]; compound concentration: 200uM)
USP7 (UniProt Q93009),-0.88,-1.84 (active),-0.769,-1.62 (active),-0.517,-1.2 (active),-0.358,-1.04 (active),-0.387,-1.22 (active),-1.57 (active),-2.52 (active),-0.461,-1.58 (active),-0.316,-0.618,-0.698,-2.08 (active),0.0363,-0.1
USP42 (UniProt Q9H9J4),0.0496,0.397,0.101,0.171,-0.0195,0.165,-0.0749,0.205,0.0537,0.284,0.0405,0.669,-0.0528,0.104,0.0476,0.187,0.182,0.44,-0.428,0.159
USP25 (UniProt Q9UHP3),0.514,-1.46 (active),-1.05 (active),-0.67,-0.138,-0.338,-0.545,-0.345,0.265,-0.358,0.409,-0.517,-0.562,0.332,-0.946,-0.711,0.621,-0.242,-0.129,-0.557
UniProt Q8TE49,-0.52,-0.96,-0.844,-1.04,-0.139,-0.82,-0.245,-0.895,-0.508,-0.562,-0.0686,-1.89 (active),-0.422,-1.52 (active),-0.33,-2.04 (active),-0.0558,-1.81 (active),0.0953,-0.534
ATXN3 (UniProt P54252),-0.252,-0.624,-0.719,-1.1 (active),-0.361,-0.872,-0.229,-0.842,-0.391,-0.729,-0.915,-2.63 (active),-0.221,-1.26 (active),-0.325,-1.08 (active),-0.485,-1.78 (active),0.0786,-0.141
FAM105A (UniProt Q9NUU6),-0.187,-0.00846,-0.255,-0.114,-0.198,0.0229,-0.0227,-0.0524,-0.219,-0.197,0.119,-0.429,-0.124,-0.242,-0.252,-0.149,0.049,-0.0833,0.0872,0.0369
USP48 (UniProt Q86UV5),-0.101,-0.603,-0.235,-0.552,-0.0688,-0.18,-0.0647,-0.237,-0.0292,-0.259,-0.214,-0.0205,-0.173,-0.226,-0.112,-0.324,-0.161,-0.327,-0.234,-0.00963
UniProt Q9UGI0,-0.13,-0.336,-0.392,-0.664,-0.482,-0.697,-0.127,-0.258,-0.157,-0.231,0.132,-0.542,0.0381,-0.223,-0.539,-1.16 (active),-0.277,-1.14 (active),-0.0906,0.116
